In all, about 96,000 compounds went through this assay and about 19,000 (20%) were called active.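 How the source made its calls: active means blocking of liver enzyme CYP2C9 beyond about 50% at 5 µM (limit read from the data); inactive means the rest.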 These entries were drawn from the full list.
target: Cytochrome P450 2C9 (Homo sapiens) (UniProt P11712); assay: blockers of cytochrome P450 2C9 activity – biochemical, luminescence, ADME assay, primary screen (AID 777); conditions: CYP2C9 Supersomes, luciferin-H conversion, at 5 µM, active compounds read high
Sequence (P11712 whole entry, looked up): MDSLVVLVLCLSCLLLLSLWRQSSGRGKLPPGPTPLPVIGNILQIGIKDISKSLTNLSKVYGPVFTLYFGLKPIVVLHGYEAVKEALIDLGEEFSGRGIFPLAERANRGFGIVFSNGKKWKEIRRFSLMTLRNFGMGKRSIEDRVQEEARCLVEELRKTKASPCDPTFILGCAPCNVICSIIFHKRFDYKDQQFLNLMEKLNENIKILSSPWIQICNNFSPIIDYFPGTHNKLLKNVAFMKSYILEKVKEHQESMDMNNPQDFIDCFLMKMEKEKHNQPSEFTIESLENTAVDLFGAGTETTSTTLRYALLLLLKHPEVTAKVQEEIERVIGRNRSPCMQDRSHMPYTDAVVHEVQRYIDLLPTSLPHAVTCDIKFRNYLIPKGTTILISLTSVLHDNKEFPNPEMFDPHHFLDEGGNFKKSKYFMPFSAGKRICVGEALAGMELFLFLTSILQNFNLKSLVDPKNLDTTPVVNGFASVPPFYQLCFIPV

Compound | inhibition
CCN(CC)S(=O)(=O)c1ccc2nc(CSc3nnnn3-c3ccc(O)cc3)[nH]c2c1 | 97.3% (active)
c1ccc2c(c1)OCC(c1nn3cnnc3s1)O2 (stereo not drawn) | 7% (inactive)
CCOC(=O)N1CCN(C(=O)CN(c2ccc(C)c(C)c2)S(=O)(=O)c2ccccc2)CC1 | 72.9% (active)
Cc1ccc(-n2c(C)cc(/C=N/Nc3ccc([N+](=O)[O-])cn3)c2C)c(C)c1 | 13.3% (inactive)
Cc1ccc(S(=O)(=O)NCC(=O)N(CC(=O)NC(C)(C)C)Cc2cccs2)cc1 | -0.5% (inactive)
O=C(CSc1nnc(-c2ccccc2)o1)N1CCOCC1 | -9.8% (inactive)
Cc1cc2ncn(CCCCOc3ccccc3)c2cc1C | 27.5% (inactive)
Cc1ccc(-n2c(Cc3cccs3)nnc2SCC(=O)OC(C)C)cc1 | 67.5% (active)
C/C(=N\c1nc2ccccc2n1C)c1cc(Cl)ccc1O | -7.5% (inactive)
CCCCCCCCOC1OC(CO)C(O)C(O)C1NC(C)=O (stereo not drawn) | -2.6% (inactive)
Cc1cc(=O)[nH]c(SCC(N)=O)c1C#N | 1.6% (inactive)
COc1cc(OC)c(/C=N/NC(=O)c2ccc([N+](=O)[O-])cc2)cc1Br | 1.8% (inactive)
COCc1[nH][nH]c(=O)c1C=Nc1ccc(F)cc1F | -10% (inactive)
CCOC(=O)c1cc2ccccc2nc1C | -27.3% (inactive)
CCCc1ccc(-c2c(C)sc(NC(=O)c3ccnn3C)c2C#N)cc1 | 43.6% (inactive)
CCOc1ccc(S(=O)(=O)NCCSc2ccccc2)cc1 | 75.7% (active)
CC(C)Nc1nc(N(c2ccccc2)c2ccccc2)nc(-n2ccnc2)n1 | 29% (inactive)
CCCN(c1ccc(C(C)C)cc1)S(=O)(=O)c1c(C)[nH]c(=O)[nH]c1=O | 21.6% (inactive)
O=C(NCCN=C1NS(=O)(=O)c2ccccc21)c1ccc(S(=O)(=O)N2CCOCC2)cc1 | 46.2% (inactive)
CC1Cc2ccccc2N1C(=O)CSc1nnc(-c2ccc(S(=O)(=O)N3CCCCC3)cc2)o1 (stereo not drawn) | 31.7% (inactive)
CCC1(C)N(O)C(C)(C)C(c2ccc(OC)cc2)=[N+]1[O-] (stereo not drawn) | 0.3% (inactive)
COC(=O)c1c(C)c(C)nc(N)c1C#N | -10.8% (inactive)
Cc1ccc(-c2noc(CCC(=O)Nc3ccccc3N3CCN(C)CC3)n2)cc1 | 48.1% (inactive)
Cc1ccc(-c2nnn(CC(=O)N(CCO)C(C(=O)NC(C)(C)C)c3ccncc3)n2)cc1 (stereo not drawn) | 76.1% (active)
Cc1occc1C(=O)N1CCCc2ccccc21 | -1.8% (inactive)
Cc1nn(Cc2ccccc2Cl)c(C)c1NC(=O)Cn1nc([N+](=O)[O-])c(Cl)c1C | 11% (inactive)
COC(=O)C1CCN(CC(N)=O)CC1 | -11.4% (inactive)
CC(=O)NNc1cc(=O)c2c(=O)n(C)c(=O)n(C)c2[nH]1 | 6.5% (inactive)

Reference: PubChem BioAssay AID777 (Sanford-Burnham Center for Chemical Genomics, 2007)
